FEN1 inh = qHTS Assay for the Inhibitors of Human Flap endonuclease 1 (FEN1); Potency, µM (series often up to 114 µM), actives largely listed as inhibitors; hit rate 0.35% among 390,000; P39748; AID 588795, 2011; Recombinant FEN1 flap cleavage, fluorescence, 15 min; also: nearly all actives have a fitted effect of over 65% in size
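Potency values derive from four-parameter Hill fits of normalized qHTS data. The reaction used 10 nM FEN1 preincubated 15 min at room temperature with compound, then 50 nM DNA substrate, read at 0 and 15 min.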
POLI inh = qHTS for Inhibitors of Polymerase Iota | DNA polymerase iota (Homo sapiens), Q9UNA4 | Pol iota fluorescent replication assay, 10 min | Potency, µM (highest dose often 115 µM), hits mostly inhibitors | hit rate 1% among 390,000 | AID 588590, 2011
Target sequence (Q9UNA4 whole entry, looked up): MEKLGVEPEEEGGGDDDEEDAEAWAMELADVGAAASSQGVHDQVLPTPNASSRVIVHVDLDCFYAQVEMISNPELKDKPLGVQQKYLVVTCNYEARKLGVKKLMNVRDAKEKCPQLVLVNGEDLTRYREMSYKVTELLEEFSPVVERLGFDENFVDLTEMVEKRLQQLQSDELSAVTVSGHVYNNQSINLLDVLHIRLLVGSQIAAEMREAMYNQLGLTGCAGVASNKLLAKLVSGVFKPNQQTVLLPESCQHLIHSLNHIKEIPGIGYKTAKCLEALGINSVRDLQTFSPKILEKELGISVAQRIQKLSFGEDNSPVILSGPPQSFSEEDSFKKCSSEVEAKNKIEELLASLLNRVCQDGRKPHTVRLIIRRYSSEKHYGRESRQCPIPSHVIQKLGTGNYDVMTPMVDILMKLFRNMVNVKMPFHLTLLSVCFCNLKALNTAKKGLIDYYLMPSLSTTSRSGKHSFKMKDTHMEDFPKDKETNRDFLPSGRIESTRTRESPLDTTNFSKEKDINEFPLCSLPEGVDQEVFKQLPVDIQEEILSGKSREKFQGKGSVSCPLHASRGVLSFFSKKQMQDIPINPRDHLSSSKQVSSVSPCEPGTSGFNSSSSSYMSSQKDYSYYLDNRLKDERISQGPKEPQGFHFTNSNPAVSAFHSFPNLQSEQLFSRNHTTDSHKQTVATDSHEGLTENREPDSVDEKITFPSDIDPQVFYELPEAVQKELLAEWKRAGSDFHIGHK
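Pol iota at 10 nM preincubated 15 min with compounds at room temperature; reaction started with fluorescent substrate, 50 nM final. Fluorescence read kinetically at 0 and 10 min; buffer-only wells as negative control.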
POLK inh = qHTS for Inhibitors of Polymerase Kappa. DNA polymerase kappa (Homo sapiens), Q9UBT6. hit rate 0.53% among 400,000. purified Pol kappa, fluorescent DNA synthesis assay, 10 min. Potency, µM (highest dose often 107 µM), most hits filed as inhibitors
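Inhibition of 10 nM Pol kappa is measured by a fluorescent read-out at 0 and 10 min following addition of 50 nM substrate (final), with a 15-min room-temperature compound preincubation.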
WRN inhibitor = qHTS for Inhibitors of WRN Helicase. Potency, µM (titrated, usually from 114 µM), usual class: inhibitors. AID 651768, 2012. Bifunctional 3'-5' exonuclease/ATP-dependent helicase WRN (Homo sapiens), Q14191. WRN helicase unwinding, fluorescent forked duplex, kinetic. hit rate 0.46% among 360,000; also: nearly all actives have a fitted effect of over 55% in size
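Fluorescence dequenching readout, ex 525 nm/em 598 nm, kinetic mode: forked duplex DNA (100 nM final) with adjacent fluorophore and quencher unwound by WRN (20 nM final) with 2 mM ATP. Compound preincubation 15 min, room temperature.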
POLB inh = qHTS Assay for Inhibitors of DNA Polymerase Beta; AID 485314, 2010; P06746; Potency, µM (top dose mostly 114 µM), hits mostly inhibitors; Pol beta primer extension/strand displacement, fluorescence kinetic; hit rate 1.3% among 340,000
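Kinetic readout of DNA synthesis with strand displacement by Pol beta. Compound and 10 nM enzyme sit 15 min at room temperature; 50 nM substrate starts the reaction, read immediately and at 10 min.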
POLH inh = qHTS for Inhibitors of Polymerase Eta | DNA polymerase eta (Homo sapiens), Q9Y253 | recombinant Pol eta, fluorescent DNA replication assay | Potency, µM (series often up to 114 µM), actives largely listed as inhibitors | hit rate 1.2% among 390,000
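Pol eta at 10 nM preincubated with compounds 15 min at room temperature; reaction started with fluorescent substrate (50 nM final) and read kinetically at 0 and 10 min.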
Large screens that a line does not name were inactive. In the library only some 2.4% were active in any assay of this set; here they are far more common. Calls follow the shape of the dose curve; as a rule, active = well fitted curve in the direction sought with a large enough effect; inconclusive = small, poorly fitted or top-dose-only effect, or another doubt; inactive = no such curve, though single readings can be large; an effect the other way counts as inactive or inconclusive.

O=C1/C(=C/c2ccncc2)CCc2ccccc21	POLH inh 79µM
CCCc1nc(SCC(=O)O)c2sc(=S)n(-c3ccccc3)c2n1	none
Cc1cc(C)c2c(N)c(C(=O)Nc3nccs3)sc2n1	POLB inh 40µM, POLH inh inconclusive
CCc1ccc(OCC(=O)NNC(=O)Cc2cccs2)cc1	POLB inh 20µM, POLH inh inconclusive
C[C@H](NC(=O)c1nc[nH]c1C(=O)NCc1ccccc1)C(=O)OCc1ccccc1	none
CN1C/C(=C/c2ccccc2[N+](=O)[O-])C(=O)/C(=C\c2ccccc2[N+](=O)[O-])C1	FEN1 inh inconclusive, POLI inh 89µM, POLK inh inconclusive, POLH inh inconclusive (no result: POLB inh)
C=CCn1c(O)c(CN2CCCCC2)c(C)c(C#N)c1=O	POLI inh 28µM
COCCn1c(SCC(=O)Nc2ccc(C)cc2C)nc2c(oc3ccccc32)c1=O	none
O=C(CSc1nnc(-c2ccco2)c(-c2ccco2)n1)Nc1ccccc1	FEN1 inh inconclusive, POLI inh 5µM, POLK inh 20µM, WRN inhibitor 35µM, POLH inh 2.8µM
O=C(/C=C/c1ccc(Cl)cc1Cl)c1ccc[nH]1	none
COC(=O)c1c(C)sc(-c2c(-c3ccc4c(c3)OCCO4)[nH]c3c2c(=O)n(C)c(=O)n3C)c1O	none (no result: WRN inhibitor, POLH inh)
CCc1ccc(OCCCSc2nc(-c3ccc(C(C)(C)C)cc3)nc3cc(=O)[nH]n23)cc1	FEN1 inh inconclusive, POLI inh inconclusive, POLB inh 18µM (no result: WRN inhibitor, POLH inh)
O=C(Nc1ccc2oc(-c3ccc(Cl)c(Cl)c3)nc2c1)c1ncn[nH]1	POLI inh inconclusive, POLK inh inconclusive, POLB inh 11.2µM, POLH inh inconclusive
Oc1cc(Nc2cccnc2)cc2cccnc12	none (no result: WRN inhibitor, POLB inh)
Cc1cc(NC(=O)c2ccc([N+](=O)[O-])o2)ccc1NC(=O)c1ccco1	POLI inh inconclusive, POLB inh inconclusive, POLH inh inconclusive
Cc1cnc(NC(=O)C2COc3ccccc3O2)s1 (centres undefined)	POLI inh inconclusive, POLK inh inconclusive, POLB inh 50.1µM, POLH inh inconclusive
CCOP(=O)(OCC)C(C#N)=C1SCN(c2ccccc2)CS1	POLI inh inconclusive, POLH inh 40µM (no result: POLB inh)
O=C(Nc1ccc2oc(-c3ccncc3)nc2c1)c1cccs1	FEN1 inh inconclusive, POLB inh 22.4µM, POLH inh inconclusive
CN(CCOc1ccccc1)CC(=O)Nc1ccc(Cl)c(S(=O)(=O)N(C)C)c1	none
O=C(O)C1CC(c2ccc(F)cc2)=NO1 (centres undefined)	POLB inh 7.9µM
CCN(CC)S(=O)(=O)c1ccc(N2CCOCC2)c(NS(=O)(=O)c2cccs2)c1	none (no result: POLB inh)
CCOC(=O)C1=C(O)c2ccccc2C(=O)/C1=C\c1ccc(CC)cc1	FEN1 inh inconclusive, POLI inh inconclusive, WRN inhibitor 56.2µM, POLH inh inconclusive
O=C(Cn1cc(COc2ccc(Br)cc2[N+](=O)[O-])nn1)c1ccc(O)cc1	POLI inh 4.5µM (no result: POLB inh)
COc1ccc(C(=O)COC(=O)c2ccccc2O)c(OC)c1	POLI inh 28µM, POLK inh inconclusive, POLH inh 25µM (no result: POLB inh)
CCc1ccc(NS(=O)(=O)c2[nH]ncc2C(=O)OC)cc1	POLI inh 79.4µM, POLB inh inconclusive (no result: WRN inhibitor)
COc1ccc2cc3c(N)c(C(=O)NCc4ccco4)sc3nc2c1	FEN1 inh inconclusive, POLI inh inconclusive, POLK inh inconclusive, POLH inh inconclusive
Cc1c([N+](=O)[O-])cc(C(=O)Oc2ccc(Br)cc2C(=S)N2CCCCC2)cc1[N+](=O)[O-]	POLI inh 89µM, POLH inh inconclusive
COc1cc2c(cc1OC)C1O[C@](CCCCN3C(=O)c4ccccc4C3=O)(C2)Oc2c1c(=O)oc1ccc(F)cc21	POLB inh 3.5µM (no result: FEN1 inh, POLI inh, POLK inh, WRN inhibitor, POLH inh)
CCC(=O)Nc1ccc(NC(=O)CSc2nnc(-c3ccco3)n2CC)cc1	POLB inh inconclusive
CCCOc1ccc(C(=O)CCC(=O)OCC(=O)Nc2cc(C)on2)cc1	none (no result: FEN1 inh, POLI inh, POLK inh, WRN inhibitor, POLH inh)
Cc1ccc(-c2nnn(CC(=O)Nc3ccc(S(=O)(=O)N4CCC(C)CC4)cc3)n2)cc1	POLI inh inconclusive, POLB inh 35µM, POLH inh inconclusive
O=C(O)c1ccccc1C(=O)Nc1n[nH]c(=S)s1	POLB inh 22µM
Cc1ccc2c(CC(=O)NNC(=O)c3ccccc3O)coc2c1	POLI inh 45µM, POLH inh inconclusive (no result: POLB inh)
O=C(/N=C1\NC(=O)C(F)(C(F)(F)F)S1)NC1CCCCC1 (centres undefined)	POLI inh inconclusive, WRN inhibitor 50µM
COc1cc(CNC(C)c2ccccc2)cc(Br)c1OCc1ccccc1 (centres undefined)	none
COCCNC(=O)Cc1c(C)c2c(cc(C)c3c(C)coc32)oc1=O	none
